The source of these data is ChEMBL document CHEMBL1157539, “Thousands of chemical starting points for antimalarial lead identification” (Nature, 2010).

The subject of the assay is Plasmodium falciparum. The assay is described as follows: GSK_TCMDC: Inhibition of Plasmodium falciparum Dd2 in whole red blood cells, using parasite LDH activity as an index of growth. Test compounds present at 2uM. The format is functional.
One may read the Inhibition as the percentage by which the read-out fell short of the control. Lower therefore signals a weak effect. In the case of `O=C(O)C(F)(F)F.OCC1CCN(Cc2ccc(-c3ccc(-c4nc5ccccc5[nH]4)cc3)cc2)CC1`, the Inhibition amounted to 84%.
Compound `CC(C)C1=C[C@H]2C[C@]3(C4OCCO4)[C@@H]4CC[C@@H](C)[C@H]4C[C@@]2(C(=O)OCC2COCO2)[C@]13C(=O)OC(c1ccccc1)c1ccccc1` (stereo partly drawn) yielded an Inhibition of 96%.
To `O=C(Cc1ccc(NC(=O)c2ccc(O)c(-c3ccc(Cl)c(Cl)c3)c2)cc1)NCCc1ccc(Cl)c(Cl)c1` belongs 88%.
`CNCc1ccc(-c2ccc3ccnc(N)c3c2)cc1` showed an Inhibition of 98%.
To `COc1ccc(-c2cccc(NC(=O)c3cccc(C#N)c3)c2)cc1CN1CCNCC1.O=C(O)C(F)(F)F` belongs 15%; to `c1ccc2c(CNc3nc(NCC4CCCCC4)nc4[nH]cnc34)cccc2c1`, 44%; to `Cc1ccc(-c2nc3cc(C(=O)NC4CCC(N5CCCc6ccc(C#N)cc6C5)CC4)ccc3[nH]2)cc1` (stereo not drawn), 49%.
The compound `Cc1ccc(-c2cc(C(=O)Nc3ccc(S(=O)(=O)N4CCCC(C)C4)cc3)[nH]n2)c(O)c1` (stereo not drawn) came in with an Inhibition of 99%.
As for `Oc1ccc(Br)cc1-c1nc2ccc(Cl)cc2nc1-c1cc(Br)ccc1O`, the Inhibition amounted to 64%.
Consider `COc1cc(F)c2ncc(Cl)c(C(O)CN3CCC(NC(=O)c4ccc5c(c4)NC(=O)CS5)CC3)c2c1.Cl` (stereo not drawn), for which the Inhibition is reported as 68%.
To `O=C(Nc1cccc(C(F)(F)F)c1)c1cccc(S(=O)(=O)NCC2CCCN2CC2CCCCC2)c1.O=C(O)C(F)(F)F` (stereo not drawn) belongs 2%; to `CN(C)CCCNCc1ccc(-c2ccc(F)c(Cl)c2)o1.Cl`, 69%; to `COc1cc(C(=O)N2CCN(C(C)C)CC2)ccc1CN(C)CCCCN1CCN(c2cccc(Cl)c2Cl)CC1.Cl`, 98%.
